High-throughput results from PubChem BioAssay.
Only a sample is shown.
aSyn UTR act: Activators via SNCA 5'UTR binding, MLPCN. alpha-synuclein 5'UTR reporter, activators screen. activity score, % (tested at 7.5 µM), hits read low. actives 7.1% (n = 300,000). AID 1814, 2009; in the data active = activity score below about -60%
Numbers stand for hits.

For Cc1ccc(NC(=O)c2cnc3ccccc3n2)cc1C the results were aSyn UTR act -96.
Screening CCC(=O)CCC(=O)c1ccc2ccccc2c1 returned aSyn UTR act -92.
Screening CCCCN(C)S(=O)(=O)c1ccc(C(=O)N(CCN(C)C)c2nc3ccc(C)cc3s2)cc1 returned aSyn UTR act -74.
Screening CC1CCN(c2ccc3c(c2)S(=O)(=O)c2ccccc2C3=O)CC1 returned aSyn UTR act -139.9.
For COc1cc(C(=O)N/N=C/c2cn(Cc3ccccc3)c3ccccc23)ccc1O the results were aSyn UTR act inactive.
Screening CSc1cccc(NC(=O)c2c(Cl)cnn2C)c1 returned aSyn UTR act -89.
CCOC(=O)c1sc(-c2ccccn2)nc1C was read as aSyn UTR act -125.5.
Screening Cc1cccc(C)c1NC(=O)/C(C#N)=C/c1ccc(-c2ccc(C(=O)O)cc2)o1 returned aSyn UTR act -127.
O=C(NCCc1ccccc1)c1ccco1 was read as aSyn UTR act -85.
FC(F)(F)c1ccc(C2NCCc3sccc32)cc1 (configuration not stated) was read as aSyn UTR act -63.
`O=C(COc1ccccc1[N+](=O)[O-])N/N=C/C=C/c1ccco1` gave aSyn UTR act -73.
Screening BrCCOCCOc1ccc2ccccc2c1 returned aSyn UTR act -129.5.
Screening Cc1ccc(N=C2C(=S)N(c3ccc(C)cc3)C(=N)N2/N=C/c2ccc(Cl)cc2)cc1 returned aSyn UTR act -156.
For COC(=O)c1sc(NC(=O)c2oc3ccccc3c2C)nc1C the results were aSyn UTR act -142.
For COc1ccc2nc(C)cc(Nc3ccc(N4CCN(C)CC4)cc3)c2c1 the results were aSyn UTR act -87.
COC(=O)Nc1ccc(OCc2ccccc2)cc1 was read as aSyn UTR act -112.
`Cc1nc2ccccn2c1C(=O)N=Nc1c(O)[nH]c2ccccc12` gave aSyn UTR act -103.2.
`CCCCNC(=O)Cn1nc([N+](=O)[O-])c([N+](=O)[O-])c1C` gave aSyn UTR act -138.3.
Screening Cc1ccc(S(=O)(=O)N/N=C2/CC(c3ccccc3)Oc3ccccc32)cc1[N+](=O)[O-] (configuration not stated) returned aSyn UTR act -106.4.
CC(=O)N(O)CCCCCNC(=O)CCC(=O)N(O)CCCCCNC(=O)CCC(=O)N(O)CCCCCN was read as aSyn UTR act inactive.
`O=C(Nc1cc(Br)ccc1O)c1cc(-c2ccc3c(c2)OCO3)on1` gave aSyn UTR act -108.4.
`Cc1noc(C)c1COc1ccc(CC(=O)NCc2ccccc2)cc1` gave aSyn UTR act inactive.
`O=C(Nc1cccc2ccccc12)C12CC3CC(C1)CC(n1cnc([N+](=O)[O-])n1)(C3)C2` gave aSyn UTR act inactive.
CC(C)(C)c1cc(NC(=O)Nc2ccccc2)no1 was read as aSyn UTR act -197.
COc1cc(NC(=O)c2ccccc2Cl)ccc1NC(=O)c1ccco1 was read as aSyn UTR act -195.
Screening CN[C@H]1CCc2cc(OC)c(OC)c(OC)c2-c2ccc(N(C)CC(OC)OC)c(=O)cc21 returned aSyn UTR act inactive.
`Cc1cc(C(=O)Nc2ccc3c(c2)CCC3)ccc1[N+](=O)[O-]` gave aSyn UTR act -187.4.
Screening CCOC(=O)C1=C(C)NC2=C(C(=O)c3ccccc32)C1c1ccc([N+](=O)[O-])o1 (configuration not stated) returned aSyn UTR act -63.
For O=C(Nc1cc(=O)[nH]c(=O)[nH]1)c1cc(Cl)ccc1Cl the results were aSyn UTR act -65.
`O=C(Nc1nncs1)c1cc2c(s1)CCC2` gave aSyn UTR act -131.5.
Cc1ccc(/C(N)=N/OC(=O)C23CC4CC(CC(C4)C2)C3)cc1 was read as aSyn UTR act -185.
`CCn1ccc(C(=O)Nc2cccc(Cl)c2)n1` gave aSyn UTR act -158.5.
For Cc1cc([N+](=O)[O-])ccc1-c1ccc(C2Nc3ccccc3C(=O)N2O)o1 (configuration not stated) the results were aSyn UTR act inactive.
For CCCCc1noc2c1/C(=N\O)CC(c1ccccc1)C2 (configuration not stated) the results were aSyn UTR act -77.
CCOC(=O)C(C(=O)OCC)C1N=C(N)N=C2Oc3ccccc3N21 (configuration not stated) was read as aSyn UTR act -163.
For CCOc1cccc2cc(C(=O)NCCC3=CCCCC3)c(=O)oc12 the results were aSyn UTR act -95.
COc1ccc2[nH]cc(/C=C/C(=O)c3ccccc3)c2c1 was read as aSyn UTR act -245.
For COc1ccc(NC(=S)Nc2ncccc2C)cc1OC the results were aSyn UTR act -107.
For COc1ccccc1/C=C/C=N/NC(=O)c1cccs1 the results were aSyn UTR act -180.5.
For O=C(NCCc1ccccc1)/C(=N\O)c1ccccc1 the results were aSyn UTR act -107.
Cn1cc(Br)c(C(=O)Nc2sc3c(c2C(N)=O)CCCC3)n1 was read as aSyn UTR act -114.5.
O=C(COc1ccc(Br)cc1Cl)NC1CCCCC1 was read as aSyn UTR act -161.5.
For CCOc1ccc(Nc2nc(-c3cccnc3)cs2)cc1 the results were aSyn UTR act -223.2.
Screening CN1CCC(C2(O)c3ccccc3CCc3ccccc32)CC1 returned aSyn UTR act -61.9.
For O=C(Cc1ccccc1)c1ccc2c(c1)OCCO2 the results were aSyn UTR act -107.
Screening Cn1nccc1C(=O)N/N=C/c1c(O)ccc2ccccc12 returned aSyn UTR act inactive.
`Cc1ccc(O)c(-c2cc(-c3ccccc3[N+](=O)[O-])[nH]n2)c1` gave aSyn UTR act -94.8.
Cc1cc(Nc2ccccc2)n2nc(C)c(-c3ccccc3)c2n1 was read as aSyn UTR act -64.0.
For CSc1ccc(CN(C)C(=O)c2cc3ccccc3o2)cc1 the results were aSyn UTR act -67.0.
Screening CC(C)(C)N=C1NN=C(c2cc3ccccc3o2)CS1 returned aSyn UTR act -74.
CC(=O)c1cccc(OCc2cc(C(=O)N3C[C@@H](C)O[C@@H](C)C3)no2)c1 was read as aSyn UTR act -75.
`Cc1noc(C(=O)Nc2cccc(Cl)c2)c1Cl` gave aSyn UTR act -79.
For Cc1ccc(Nc2nc(-c3cccnc3)cs2)cc1Cl the results were aSyn UTR act -175.
For O=C(CSCc1ccc(F)cc1)N1CCN(c2ccccc2)CC1 the results were aSyn UTR act -66.4.
O=C(Nc1ccccc1)c1nnn(Cc2ccccc2)c1NC(=O)C(F)(F)F was read as aSyn UTR act -72.
Screening COC(=O)CSc1nc2cc(C)cc(C)c2cc1C#N returned aSyn UTR act -180.
For Cc1ccnc(NC(=O)c2sc3ccccc3c2Cl)c1 the results were aSyn UTR act inactive.
COc1cccc(NC(=O)CSc2nnc(-c3cccc(OC(C)C)c3)n2N)c1 was read as aSyn UTR act -73.
Screening Cc1nc(NC(=O)c2cccs2)ccc1Br returned aSyn UTR act -284.2.
`COC(=O)c1sccc1-c1ccc(C(=O)Nc2cccc(Cl)c2)o1` gave aSyn UTR act -125.
For c1ccc2c(SCc3cn4ccccc4n3)nncc2c1 the results were aSyn UTR act -69.6.
For CN(C(=O)c1cc2sccc2n1C)C1CCCCC1 the results were aSyn UTR act -109.6.
For CCOC(=O)c1ccc(-c2cccc(C(F)(F)F)c2)nc1C the results were aSyn UTR act -122.
For COCCNC(=O)c1cc(-c2cccc(OC)c2)on1 the results were aSyn UTR act -85.
